Results reported in article PMC4336329 (PLoS ONE, 2015).
The whole screen tested about 310,000 compounds, of which about 2,200 (0.71%) showed an effect of 50% or more. The effect is printed as a negative number. For the sample, strong results were picked, then their nearest neighbours and some compounds at random.

Biological target: human ether-à-go-go-related gene (hERG) potassium channel (human, UniProt Q12809)
Experiment: primary screen, population patch clamp on CHO cells stably expressing hERG; higher = less effect of the substance
Method: Briefly, Chinese hamster ovary (CHO) cells stably expressing the hERG channel were dislodged from tissue culture flasks and dispensed into PPC plates. […] During the recording, background leak currents were estimated by a 100 ms step to -80 mV from an initial holding potential of -70 mV and subtracted from the subsequent current measurement. The campaign was conducted in two phases using slight differences in recording protocol. In the first phase, the initial voltage pulse used a 100 ms step to -30 mV from a holding potential of -70 mV, a 2 s conditioning step to +25 mV, and a 2 s test step to -30 mV. During the second phase of the screen, the potential during the conditioning step was raised to +45 mV. In both phases of the campaign, a secondary voltage pulse was applied using the same parameters as the second phase initial pulse. The initial and secondary pulses were applied in the absence of compound, and upon application of 1 μM and 10 μM test concentrations. Small molecule effects on hERG current density were quantified by […].

Sequence of human ether-à-go-go-related gene (hERG) potassium channel (Q12809 whole entry, looked up): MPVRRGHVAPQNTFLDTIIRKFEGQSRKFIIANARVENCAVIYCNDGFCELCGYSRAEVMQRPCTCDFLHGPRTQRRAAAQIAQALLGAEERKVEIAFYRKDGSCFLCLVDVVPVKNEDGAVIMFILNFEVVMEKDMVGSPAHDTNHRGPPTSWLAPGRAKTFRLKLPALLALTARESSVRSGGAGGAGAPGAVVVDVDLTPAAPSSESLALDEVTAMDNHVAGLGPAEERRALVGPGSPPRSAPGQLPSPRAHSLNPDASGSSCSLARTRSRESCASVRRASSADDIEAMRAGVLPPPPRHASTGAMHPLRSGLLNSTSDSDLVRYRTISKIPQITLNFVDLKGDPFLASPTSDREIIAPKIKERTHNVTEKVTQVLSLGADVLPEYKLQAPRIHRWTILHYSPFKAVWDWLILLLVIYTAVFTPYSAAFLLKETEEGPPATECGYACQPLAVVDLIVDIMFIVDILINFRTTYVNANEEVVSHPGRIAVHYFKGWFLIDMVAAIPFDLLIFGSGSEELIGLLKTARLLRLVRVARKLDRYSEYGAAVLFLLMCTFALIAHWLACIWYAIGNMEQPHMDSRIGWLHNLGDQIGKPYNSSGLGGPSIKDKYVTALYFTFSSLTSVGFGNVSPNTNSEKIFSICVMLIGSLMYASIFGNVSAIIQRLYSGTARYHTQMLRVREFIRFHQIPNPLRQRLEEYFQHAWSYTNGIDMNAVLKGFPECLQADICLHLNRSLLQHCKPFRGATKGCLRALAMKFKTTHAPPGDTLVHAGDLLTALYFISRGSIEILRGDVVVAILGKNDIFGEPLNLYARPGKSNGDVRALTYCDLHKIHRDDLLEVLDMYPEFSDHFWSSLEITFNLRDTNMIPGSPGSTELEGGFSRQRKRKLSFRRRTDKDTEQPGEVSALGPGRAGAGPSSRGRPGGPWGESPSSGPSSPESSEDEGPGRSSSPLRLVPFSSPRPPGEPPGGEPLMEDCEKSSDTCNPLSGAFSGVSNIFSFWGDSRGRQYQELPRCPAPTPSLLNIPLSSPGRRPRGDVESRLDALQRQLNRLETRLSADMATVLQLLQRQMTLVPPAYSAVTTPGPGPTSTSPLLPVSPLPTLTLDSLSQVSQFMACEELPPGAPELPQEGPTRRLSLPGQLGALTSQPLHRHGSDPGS

Row | Structure (SMILES) | hERG current change (%, negative = inhibition) at 1uM [%]
1 | COc1ccc(CC2(CO)CCN(Cc3ccc(OC(F)(F)F)cc3)CC2)cc1 | -57.5
2 | COc1ccc(NC(=S)N2CCC(c3nc4ccc(Cl)cc4[nH]3)CC2)c(OC)c1 | 1.15
3 | NS(=O)(=O)c1ccc(CNC(=O)c2cc(-c3cccnc3)nc3ccccc23)cc1 | 14.6
4 | CCN1C(=O)N(CC)C2NC(=S)NC21 (stereo not drawn) | 7.44
5 | COc1ccc(/C=N\NC(=O)c2ccccc2)cc1COc1ccc(F)cc1 | 4.81
6 | O=C(CCS(=O)(=O)c1ccc(Br)cc1)Nc1ccccn1 | 15.2
7 | CCCCc1nn(-c2cc(Cl)ccc2OC)c2c1C(=O)CCC2 | 12.2
8 | Fc1cccc(Cc2noc(CN3CCCN(C4Cc5ccccc5C4)CC3)n2)c1 | -86.9
9 | Cc1nc2sccn2c(=O)c1CCN1CCC(=C(c2ccc(F)cc2)c2ccc(F)cc2)CC1 | -65
10 | O=C(Cn1c(=O)oc2ccccc21)Nc1ccc(Br)cc1 | 12.5
11 | Nc1nc(CN2CCN(C(=O)c3ccco3)CC2)nc(Nc2cccc(Cl)c2)n1 | -76.3
12 | COc1ccc(/C(C)=N/N=C2/NC(=O)CC(C(=O)O)S2)cc1 (stereo not drawn) | 5.89
13 | Cc1cccc(NC(=O)CN2CCN(CC(=O)NCc3ccc(Cl)cc3Cl)CC2)c1C | 4.8
14 | CN(CC(=O)NCc1ccccc1)Cc1ccc(Cl)cc1 | 2.36
15 | O=C(NCc1ccco1)C1CCN(c2nc3ccccc3n2Cc2ccccc2F)CC1 | -62.8
16 | CCCCc1c(O)nc2sccn2c1=O | 5.53
17 | CCOc1cc(C)ccc1OCc1nnc(SCC(=O)c2cccc([N+](=O)[O-])c2)n1CC | -1.84
18 | Cc1ccc(C)c(-n2ccnc2SCC(=O)O)c1 | 14.4
19 | Cn1cc([C@@H]2C[C@H]3CN(C4CCCC4)C(=O)[C@]34CCCN24)c(-c2ccccc2)n1 | -0.828
20 | O=C(CSc1ccccc1)N1CCCC(N2CCN(c3ccccc3)CC2)C1 (stereo not drawn) | 2.18
21 | CN(C)c1ccc(NC(=O)CN2CCC(C(=O)c3ccc(F)cc3)CC2)cc1 | -4.93
22 | CC(C)Oc1ccc(N2CC(C(=O)Nc3ccc(N4CCOCC4)cc3)CC2=O)cc1 (stereo not drawn) | 24.6
23 | CN(C)CCCn1c(N)c(C#N)c2nc(C#N)c(C#N)nc21 | 11.4
24 | NC(=NCCc1ccc(Cl)cc1)NS(=O)(=O)c1ccccc1 | 9.74

Row | Structure (SMILES) | hERG current change (%, negative = inhibition) at 1uM [%]
25 | CCOC(=O)N1CCN(Cc2nc(N)nc(Nc3ccc(C)cc3)n2)CC1 | -37
26 | COc1ccc(/C=N/Nc2ccc(C(F)(F)F)cc2[N+](=O)[O-])cc1O | 3.36
27 | CCOC(=O)c1ccc2c(c1)n(CCO)c(C)[n+]2CC.[I-] | 6.24
28 | COc1ccccc1/C=C/CN1CCC(n2nccc2NC(=O)CCc2ccccc2)CC1 | -24.8
29 | CCOC(=O)N1CCC(N2CCCC(C(=O)c3ccccc3OC)C2)CC1 (stereo not drawn) | -59.3
30 | O=C(CCN1CCCCC1)c1ccc2c(c1)OCO2 | 10.3
31 | CCCCc1ccc(NC(=S)N2CCCC(C)C2)cc1 (stereo not drawn) | 10.2
32 | COc1ccc(SC[C@H](CC(C)C)N2CCN(CCc3ccccc3)CCC2=O)cc1 | -51.6
33 | Cc1cc(NC(=O)c2cc(-c3ccccc3)on2)n(-c2ccccc2)n1 | 7.88
34 | CCN(CC(=O)NCc1cccs1)C(=O)COc1cccc(C(F)(F)F)c1 | -7.5
35 | Cc1nnc(C)c2c(C)n(C(c3ccccc3)c3ccccc3)c(C)c12 | -65.7
36 | Nc1nc(Cn2nnc(-c3ccccc3Cl)n2)nc(N2CCOCC2)n1 | -25.9
37 | COCCNC(=O)c1cccc(OC2CCN(Cc3ccc(C(=O)OC)cc3)CC2)c1 | 6.44
38 | CCOC(=O)C(=O)NC(C)CCc1ccccc1 (stereo not drawn) | 9.43
39 | CC(C)Cn1c(N2CCN(C(=O)c3cccs3)CC2)nc2ccccc21 | -74.7
40 | COc1cccc(C(=O)Nc2ccncc2)c1OC | 9.58
41 | COC(=O)CSc1ccc(C#N)c(SCC(=O)OC)c1 | 12.6
42 | Cc1ccc(-c2nnc3n2N=C(c2ccc(Br)cc2)CS3)cc1 | 4.56
43 | CCOC(=O)CNC(=O)c1cc2c(=O)[nH]c3ccc(C)cc3c2s1 | 11.1
44 | O=C(NCCCNC(=O)c1ccc(-c2cccc(Cl)c2)o1)c1cnccn1 | -12.5
45 | Cc1cc(C(=O)NN=C(Cc2ccccc2)Cc2ccccc2)c(C)o1 | 4.29
46 | CCOCCCNC(=S)Nc1ccc2nc(N3CCCC3)cc(C)c2c1 | -74.8
47 | CCN(CC)S(=O)(=O)c1ccc(C(=O)NCc2ccc3[nH]c4c(c3c2)CCCC4)cc1 | 16.4
48 | N#CC(C#N)=Cc1ccc(N2CCCC2)cc1 | 5.75

Row | Structure (SMILES) | hERG current change (%, negative = inhibition) at 1uM [%]
49 | COc1ccc(NC(=S)N(CCCN2CCCCC2)Cc2cccs2)cc1 | -50.1
50 | O=C(NCc1ccco1)c1cc2n(n1)C(C(F)(F)F)CC(c1ccc(F)cc1)N2 (stereo not drawn) | -4.18
51 | O=C(CSc1ncccn1)N1CCN(C(c2ccccc2)c2ccccc2)CC1 | 4.43
52 | CCOc1ccc2nc(C)cc(Nc3ccc4c(c3)OCCO4)c2c1.Cl | -47
53 | Cc1cc(C)c2[nH]c3nc(SCC(=O)O)nnc3c2c1 | 16.7
54 | COc1ccc(CNS(=O)(=O)c2ccc3c(c2)CCN3C(=O)C2CC2)cc1 | 5.86
55 | Cc1cc(C(=O)CN2CCN(CC(=O)Nc3ccc(F)cc3)CC2)c(C)n1C1CC1 | -72.3
56 | Cc1ccc(NC(=O)C(C)Sc2nnc(-c3cccnc3)o2)cc1 (stereo not drawn) | 14
57 | O=C(c1ccc(F)cc1)N1CCN(C(=O)c2ccc([N+](=O)[O-])cc2)CC1 | -13.7
58 | COC(=O)c1ccccc1NC(=O)CN1CCCCC1 | 32.9
59 | Cc1ccc(CNC(=O)c2cc3c(=O)n4ccccc4nc3n(CC3CCCO3)c2=N)cc1 (stereo not drawn) | -85.7
60 | Cc1cccc(OCc2n(CC(=O)OC3CC(C)CCC3C(C)C)c3ccccc3[n+]2C)c1.[Cl-] (stereo not drawn) | -12.2
61 | CCOCCCN(C)C1CCN(C(=O)c2oc3ccccc3c2NC(=O)c2cccc([N+](=O)[O-])c2)CC1 | -86
62 | Cc1cccc(NC(=O)CNC(=O)COc2ccc(-c3ccc(C#N)cc3)cc2)c1C | 8.38
63 | Cc1ccc(-c2cc(C(=O)N3CCCCCC3)no2)cc1 | 10
64 | Fc1ccc2[nH]c3c(NCc4ccccc4)ncnc3c2c1 | 15.4
65 | Cc1ccc(CNS(=O)(=O)c2ccc3c(c2)C(C)(C)C(=O)N3C)cc1 | 7.06
66 | CCOC(=O)c1cnc2c(C(=O)OC)cccc2c1NCc1cccnc1 | -55.5
67 | Cc1ccc(S(=O)(=O)Nc2cccc(C(=O)NCc3ccc(S(N)(=O)=O)cc3)c2)cc1 | 12.7
68 | COc1ccc(C[C@@H]2CN3C(=NC[C@@H]3C)N2C[C@H](C)NC(=O)CCC2CCCCC2)cc1 | -20.8
69 | Cc1ccc2oc(C(=O)N3CCN(C)C[C@@H]3C(C)C)c(C)c2c1 | 9.07
70 | O=C(Cn1ncc2c1-c1ccccc1OC2)N1CCN(Cc2ccc3c(c2)OCO3)CC1 | -31
71 | O=C(CSc1ccccc1)Nc1ccc2c(c1)OCCO2 | 8.08
72 | Cc1cc(Cl)ccc1N(CC(=O)NCc1ccc2c(c1)OCO2)S(C)(=O)=O | 3.99

Row | Structure (SMILES) | hERG current change (%, negative = inhibition) at 1uM [%]
73 | CC(C)[C@H](NS(=O)(=O)c1ccccc1)C(=O)OCn1nnc2ccccc2c1=O | 4.31
74 | Cc1csc2nc(NC(=O)c3ccccc3)sc(=O)c12 | 8.93
75 | CCCCCn1c2c(c(=N)c3ccccc31)CCC2.I | -61.5
76 | Cc1ccc(CN2CCN(Cc3cccn3-c3ccccn3)CC2CCO)o1 (stereo not drawn) | -59.5
77 | O=C(COc1ccc(S(=O)(=O)N2CCOCC2)cc1)Nc1cccc([N+](=O)[O-])c1 | 9.62
78 | CC(C)NC(=S)N=Nc1c(O)[nH]c2ccc([N+](=O)[O-])cc12 | 18.4
79 | O=[N+]([O-])c1ccc(S(=O)(=O)NCCN2CCOCC2)cc1 | 12.6
80 | CN(c1ncnc(N)c1[N+](=O)[O-])C1CCCCC1 | 12.5
81 | O=C(COC(=O)CCS(=O)(=O)c1ccccc1)Nc1ccccc1 | 0.18
82 | Cc1cc(NC(=O)NCc2ccccc2)c(=O)n(Cc2ccccc2F)c1 | 7.05
83 | COc1cccc(C(=O)Nc2cccc(C(C)=O)c2)c1 | 11.4
84 | COc1ccccc1N1CCN(Cc2nc(N)nc(Nc3ccccc3)n2)CC1 | -33.8
85 | CCOc1ccc(N(CC(=O)NCc2ccccc2)S(=O)(=O)c2ccc(C)cc2)cc1 | 6.54
86 | O=C(CCN1CCN(C/C=C/c2ccccc2)CC1)Nc1ccc(Cl)cc1 | -74.1
87 | COc1cc2c(cc1OC)C(c1ccc([N+](=O)[O-])cc1)N(C(C)=O)CC2 (stereo not drawn) | 5.11
88 | COc1ccc(C(C)n2c(C)c3c(C)nnc(C)c3c2C)cc1 (stereo not drawn) | -52.3
89 | CN(C)c1ccc(C2CC(=O)C=C(Nc3ccccc3N)C2)cc1 (stereo not drawn) | 13.8
90 | COC(=O)c1ccc(NC(=O)c2cc[n+]([O-])cc2)cc1 | 10.9
91 | CN(C)S(=O)(=O)N1CCC(Oc2cccc(C(=O)N3CCSCC3)c2)CC1 | 4.68
92 | COc1ccc2c(CCNC(=O)c3ccc([N+](=O)[O-])cc3)c[nH]c2c1 | 12.8
93 | Cn1c(=O)c2c(ncn2CC(=O)N2CCN(c3ccc(F)cc3)CC2)n(C)c1=O | -0.183
94 | O=C(NCc1ccccn1)/C(=N/O)c1ccccc1 | 9.34
95 | O=C(CCCCCn1c(=O)[nH]c2ccccc2c1=O)NCCCN1CCN(c2ccccc2F)CC1 | -84.6
96 | S=c1[nH]ncn1/N=C/c1ccccc1 | 14.4
